In PubChem BioAssay (NCI):
About 79,000 compounds went through this panel and 15% of them were active in at least one assay; those are over-represented in the sample as a whole. A number with no mark means an inactive call. The source made the active and inactive calls. No stated cut-off is given here; in the data, active means growth inhibition above about 70%; inactive means the rest.

Tests used:
[1] = NCI Yeast Anticancer Drug Screen. Data for the rad52 strain (AID 147);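 further: 0% = growth of vehicle-treated control cultures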; conditions: S. cerevisiae rad52 mutant growth inhibition, hits give high values
Summary of the method: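 Growth of repair-deficient yeast cells was compared between compound-treated and vehicle-treated cultures to give percent inhibition.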

[2] = NCI Yeast Anticancer Drug Screen. Data for the wt1 strain (AID 149);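 further: 0% = growth of vehicle-treated wt1 cultures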; conditions: S. cerevisiae wt1 strain (SPY 50644) growth inhibition, hits give high values
Summary of the method: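 Compounds are added to wt1 yeast cultures. Growth is then measured. Inhibition is expressed relative to vehicle-treated controls.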

[3] = NCI Yeast Anticancer Drug Screen. Data for the rad50EPP+ strain (AID 151);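 further: 0% = growth of vehicle-treated control cultures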; conditions: S. cerevisiae rad50 mutant strain, hits give high values
Summary of the method: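 Measured: growth inhibition of rad50EPP+ yeast. Reference: vehicle-treated controls. Screen uses strains with defined genetic alterations in DNA damage repair or cell cycle control.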

[4] = NCI Yeast Anticancer Drug Screen. Data for the mgt1 strain (AID 153); conditions: S. cerevisiae mgt1 mutant growth inhibition, hits give high values
Summary of the method: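 Compounds were applied to mgt1 mutant yeast, and growth was then compared against vehicle-treated control cultures to give percent inhibition.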

[5] = NCI Yeast Anticancer Drug Screen. Data for the rad50 strain (AID 155);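 further: 0% = growth of vehicle-only cultures of the same strain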; conditions: S. cerevisiae rad50 strain growth inhibition, hits give high values
Summary of the method: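 Inhibition values express reduced yeast growth in compound-treated cultures relative to vehicle-treated controls.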

[6] = NCI Yeast Anticancer Drug Screen. Data for the mec2-1 strain (AID 157); conditions: S. cerevisiae mec2-1 strain, hits give high values
Summary of the method: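 Compounds were applied to mec2-1 yeast cells. Their growth was then compared with that of vehicle-treated cultures to give growth inhibition.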

[7] = NCI Yeast Anticancer Drug Screen. Data for the rad14 strain (AID 159);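 further: 0% = growth of vehicle-treated control cultures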; conditions: S. cerevisiae rad14 strain growth inhibition, hits give high values
Summary of the method: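 A mutant yeast strain defective in DNA damage repair is treated with compound; inhibition of its growth is scored against untreated, vehicle-exposed cultures.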

[8] = NCI Yeast Anticancer Drug Screen. Data for the sgs1 mgt1 strain (AID 161);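 further: 0% = growth of cultures given vehicle only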; conditions: S. cerevisiae sgs1 mgt1 strain, hits give high values
Summary of the method: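 Yeast cells carrying a defined DNA-repair defect were exposed to test compounds. Growth inhibition was measured relative to vehicle-treated controls.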

[9] = NCI Yeast Anticancer Drug Screen. Data for the CLN2oe strain (AID 163);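 further: 0% = growth of vehicle-only control cultures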; conditions: S. cerevisiae CLN2oe strain, hits give high values
Summary of the method: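 Cells of an engineered yeast line with disturbed cell-cycle regulation are treated with compound. Inhibition of growth is then calculated relative to the vehicle-treated reference.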

[10] = NCI Yeast Anticancer Drug Screen. Data for the cln2 rad14 strain (AID 165);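 further: 0% = growth equal to vehicle treated cultures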; conditions: S. cerevisiae cln2 rad14 strain, hits give high values
Summary of the method: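 Strain: cln2 rad14 yeast, altered in cell cycle control and DNA damage repair. Read-out: growth inhibition vs vehicle.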

[11] = NCI Yeast Anticancer Drug Screen. Data for the bub3 strain (AID 167); conditions: S. cerevisiae bub3 mutant strain, hits give high values
Summary of the method: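 Steps: expose the mutant yeast strain to compound; grow alongside vehicle-treated cultures; measure growth; express inhibition against the vehicle cultures.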

[12] = NCI Yeast Anticancer Drug Screen. Data for the wt2 strain (AID 169);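 further: 0% = growth of vehicle-treated yeast cultures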; conditions: S. cerevisiae wt2 strain growth inhibition, hits give high values
Summary of the method: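 Growth of compound-treated yeast is measured and expressed as inhibition relative to vehicle-only controls.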

[13] = NCI Yeast Anticancer Drug Screen. Data for the mlh1 strain (AID 171);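 further: 0% = growth of vehicle-treated control cultures of the same strain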; conditions: S. cerevisiae mlh1 strain growth inhibition, hits give high values
Summary of the method: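 Test agents were incubated with yeast bearing a defined DNA damage repair or cell cycle control alteration; values are growth inhibition normalised to vehicle-treated cultures.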

[14] = NCI Yeast Anticancer Drug Screen. Data for the sgs1 strain (AID 173);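 further: 0% = growth of vehicle-only control cultures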; conditions: S. cerevisiae sgs1 mutant, hits give high values
Summary of the method: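 Strain with an altered DNA repair or cell cycle pathway exposed to compound. Growth then measured. Value = inhibition versus vehicle control.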

[15] = NCI Yeast Anticancer Drug Screen. Data for the mlh1 rad18 strain (AID 175); conditions: S. cerevisiae mlh1 rad18 strain growth inhibition, hits give high values
Summary of the method: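 A repair-deficient yeast strain is exposed to test compound, and growth is scored relative to vehicle-treated controls.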

[16] = NCI Yeast Anticancer Drug Screen. Data for the rad18 strain (AID 177); conditions: S. cerevisiae rad18 mutant growth inhibition, hits give high values
Summary of the method: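 DNA-repair-defective yeast; compound treatment; growth inhibition scored against vehicle.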

[17] = at 5.0 µM (retest, dose inferred, filed as 0.5)
[18] = at 50.0 µM (retest, dose inferred, filed as 5.0)

## CC(C)OP(=O)(OC(C)C)/C(Cl)=N/Nc1ccc([N+](=O)[O-])cc1
[1]; at 1.2 µM
  growth inhibition: -10%
[1]; at 3.7 µM
  growth inhibition: -6%
[1]; at 11.0 µM
  growth inhibition: 52%
[1]; at 33.0 µM
  growth inhibition: 90% (active)
[1]; at 100.0 µM
  growth inhibition: 95% (active)
[2]; at 1.2 µM
  growth inhibition: -10%
[2]; at 3.7 µM
  growth inhibition: -10%
[2]; at 11.0 µM
  growth inhibition: 19%
[2]; at 33.0 µM
  growth inhibition: 38%
[2]; at 100.0 µM
  growth inhibition: 85% (active)
[3]; at 1.2 µM
  growth inhibition: 25%
[3]; at 3.7 µM
  growth inhibition: 50%
[3]; at 11.0 µM
  growth inhibition: 93% (active)
[3]; at 33.0 µM
  growth inhibition: 96% (active)
[3]; at 100.0 µM
  growth inhibition: 96% (active)
[4]; at 1.2 µM
  growth inhibition: -21%
[4]; at 3.7 µM
  growth inhibition: -29%
[4]; at 11.0 µM
  growth inhibition: 16%
[4]; at 33.0 µM
  growth inhibition: 78% (active)
[4]; at 100.0 µM
  growth inhibition: 94% (active)
[5]; at 1.2 µM
  growth inhibition: -10%
[5]; at 3.7 µM
  growth inhibition: -21%
[5]; [17]
  growth inhibition: 19%
[5]; at 11.0 µM
  growth inhibition: 61%
[5]; at 33.0 µM
  growth inhibition: 93% (active)
[5]; [18]
  growth inhibition: 95% (active)
[5]; at 50.0 µM
  growth inhibition: 88.7% (active)
[5]; at 100.0 µM
  growth inhibition: 94% (active)
[6]; at 1.2 µM
  growth inhibition: -5%
[6]; at 3.7 µM
  growth inhibition: -3%
[6]; [17]
  growth inhibition: 13%
[6]; at 11.0 µM
  growth inhibition: 52%
[6]; at 33.0 µM
  growth inhibition: 81% (active)
[6]; [18]
  growth inhibition: 80% (active)
[6]; at 50.0 µM
  growth inhibition: 81% (active)
[6]; at 100.0 µM
  growth inhibition: 90% (active)
[7]; at 1.2 µM
  growth inhibition: -8%
[7]; at 3.7 µM
  growth inhibition: 6%
[7]; at 11.0 µM
  growth inhibition: 24%
[7]; at 33.0 µM
  growth inhibition: 34%
[7]; at 100.0 µM
  growth inhibition: 80% (active)
[8]; [17]
  growth inhibition: 6%
[8]; [18]
  growth inhibition: 74% (active)
[8]; at 50.0 µM
  growth inhibition: 90.8% (active)
[9]; at 1.2 µM
  growth inhibition: 18%
[9]; at 3.7 µM
  growth inhibition: 20%
[9]; at 11.0 µM
  growth inhibition: 79% (active)
[9]; at 33.0 µM
  growth inhibition: 95% (active)
[9]; at 100.0 µM
  growth inhibition: 96% (active)
[10]; [17]
  growth inhibition: 28%
[10]; [18]
  growth inhibition: 80% (active)
[10]; at 50.0 µM
  growth inhibition: 89.2% (active)
[11]; at 1.2 µM
  growth inhibition: -4%
[11]; at 3.7 µM
  growth inhibition: 3%
[11]; [17]
  growth inhibition: 29%
[11]; at 11.0 µM
  growth inhibition: 86% (active)
[11]; at 33.0 µM
  growth inhibition: 95% (active)
[11]; [18]
  growth inhibition: 95% (active)
[11]; at 50.0 µM
  growth inhibition: 91.6% (active)
[11]; at 100.0 µM
  growth inhibition: 95% (active)
[12]; at 1.2 µM
  growth inhibition: 3%
[12]; at 3.7 µM
  growth inhibition: 5%
[12]; at 11.0 µM
  growth inhibition: 39%
[12]; at 33.0 µM
  growth inhibition: 71% (active)
[12]; at 100.0 µM
  growth inhibition: 93% (active)
[13]; at 1.2 µM
  growth inhibition: 13%
[13]; at 3.7 µM
  growth inhibition: 23%
[13]; at 11.0 µM
  growth inhibition: 86% (active)
[13]; at 33.0 µM
  growth inhibition: 96% (active)
[13]; at 100.0 µM
  growth inhibition: 94% (active)
[14]; at 1.2 µM
  growth inhibition: 28%
[14]; at 3.7 µM
  growth inhibition: 23%
[14]; at 11.0 µM
  growth inhibition: 94% (active)
[14]; at 33.0 µM
  growth inhibition: 97% (active)
[14]; at 100.0 µM
  growth inhibition: 98% (active)
[15]; [17]
  growth inhibition: 47%
[15]; [18]
  growth inhibition: 97% (active)
[15]; at 50.0 µM
  growth inhibition: 87.3% (active)
[16]; at 1.2 µM
  growth inhibition: 29%
[16]; at 3.7 µM
  growth inhibition: 28%
[16]; at 11.0 µM
  growth inhibition: 85% (active)
[16]; at 33.0 µM
  growth inhibition: 96% (active)
[16]; at 100.0 µM
  growth inhibition: 96% (active)

## Cc1ccc(S(=O)(=O)Nc2cccc3cccnc23)cc1
[1]; at 1.2 µM
  growth inhibition: 10%
[1]; at 3.7 µM
  growth inhibition: 14%
[1]; at 11.0 µM
  growth inhibition: 25%
[1]; at 33.0 µM
  growth inhibition: 75% (active)
[1]; at 100.0 µM
  growth inhibition: 52%
[2]; at 1.2 µM
  growth inhibition: 15%
[2]; at 3.7 µM
  growth inhibition: 14%
[2]; at 11.0 µM
  growth inhibition: 18%
[2]; at 33.0 µM
  growth inhibition: 71% (active)
[2]; at 100.0 µM
  growth inhibition: 39%
[3]; at 1.2 µM
  growth inhibition: 16%
[3]; at 3.7 µM
  growth inhibition: 17%
[3]; at 11.0 µM
  growth inhibition: 16%
[3]; at 33.0 µM
  growth inhibition: 62%
[3]; at 100.0 µM
  growth inhibition: 66%
[4]; at 1.2 µM
  growth inhibition: 14%
[4]; at 3.7 µM
  growth inhibition: -5%
[4]; at 11.0 µM
  growth inhibition: 25%
[4]; at 33.0 µM
  growth inhibition: 77% (active)
[4]; at 100.0 µM
  growth inhibition: 79% (active)
[5]; at 1.2 µM
  growth inhibition: 15%
[5]; at 3.7 µM
  growth inhibition: 25%
[5]; [17]
  growth inhibition: 46%
[5]; at 11.0 µM
  growth inhibition: 22%
[5]; at 33.0 µM
  growth inhibition: 79% (active)
[5]; [18]
  growth inhibition: 97% (active)
[5]; at 50.0 µM
  growth inhibition: 46%
[5]; at 100.0 µM
  growth inhibition: 84% (active)
[6]; at 1.2 µM
  growth inhibition: 7%
[6]; at 3.7 µM
  growth inhibition: 18%
[6]; [17]
  growth inhibition: 49%
[6]; at 11.0 µM
  growth inhibition: 23%
[6]; at 33.0 µM
  growth inhibition: 79% (active)
[6]; [18]
  growth inhibition: 98% (active)
[6]; at 50.0 µM
  growth inhibition: 20.2%
[6]; at 100.0 µM
  growth inhibition: 60%
[7]; at 1.2 µM
  growth inhibition: -19%
[7]; at 3.7 µM
  growth inhibition: -16%
[7]; at 11.0 µM
  growth inhibition: 16%
[7]; at 33.0 µM
  growth inhibition: 72% (active)
[7]; at 100.0 µM
  growth inhibition: 56%
[8]; [17]
  growth inhibition: -15%
[8]; [18]
  growth inhibition: 41%
[8]; at 50.0 µM
  growth inhibition: 59%
[9]; at 1.2 µM
  growth inhibition: 15%
[9]; at 3.7 µM
  growth inhibition: 12%
[9]; at 11.0 µM
  growth inhibition: 41%
[9]; at 33.0 µM
  growth inhibition: 69%
[9]; at 100.0 µM
  growth inhibition: 46%
[10]; [17]
  growth inhibition: 25%
[10]; [18]
  growth inhibition: 54%
[10]; at 50.0 µM
  growth inhibition: 48%
[11]; at 1.2 µM
  growth inhibition: -11%
[11]; at 3.7 µM
  growth inhibition: -14%
[11]; [17]
  growth inhibition: 29%
[11]; at 11.0 µM
  growth inhibition: -3%
[11]; at 33.0 µM
  growth inhibition: 50%
[11]; [18]
  growth inhibition: 23%
[11]; at 50.0 µM
  growth inhibition: 27.7%
[11]; at 100.0 µM
  growth inhibition: 15%
[12]; at 1.2 µM
  growth inhibition: -13%
[12]; at 3.7 µM
  growth inhibition: -5%
[12]; at 11.0 µM
  growth inhibition: 8%
[12]; at 33.0 µM
  growth inhibition: 53%
[12]; at 100.0 µM
  growth inhibition: 59%
[13]; at 1.2 µM
  growth inhibition: 14%
[13]; at 3.7 µM
  growth inhibition: 3%
[13]; at 11.0 µM
  growth inhibition: 9%
[13]; at 33.0 µM
  growth inhibition: 78% (active)
[13]; at 100.0 µM
  growth inhibition: 62%
[14]; at 1.2 µM
  growth inhibition: 1%
[14]; at 3.7 µM
  growth inhibition: 4%
[14]; at 11.0 µM
  growth inhibition: 44%
[14]; at 33.0 µM
  growth inhibition: 82% (active)
[14]; at 100.0 µM
  growth inhibition: 63%
[15]; [17]
  growth inhibition: 44%
[15]; [18]
  growth inhibition: 100% (active)
[15]; at 50.0 µM
  growth inhibition: 71% (active)
[16]; at 1.2 µM
  growth inhibition: 9%
[16]; at 3.7 µM
  growth inhibition: 4%
[16]; at 11.0 µM
  growth inhibition: 25%
[16]; at 33.0 µM
  growth inhibition: 74% (active)
[16]; at 100.0 µM
  growth inhibition: 71% (active)
